# Experimental data from PubChem BioAssay (NCI).
# The panel holds about 79,000 compounds, 15% with a hit somewhere; the sample as a whole holds those more often. Unmarked numbers belong to inactive results. Activity calls are given as the source filed them. Cut-off read from the data, not from the text of the source: active = growth inhibition above about 70%; inactive = the rest.
# Key:
# [1] = NCI Yeast Anticancer Drug Screen. Data for the rad52 strain (AID 147);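 note: 0% = growth of vehicle-treated control cultures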; conditions: S. cerevisiae rad52 mutant growth inhibition, stronger effect = higher value
# Method in brief: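 Measured: yeast growth inhibition. System: strain with a defined DNA damage repair alteration. Reference: vehicle-treated control cultures.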
# [2] = NCI Yeast Anticancer Drug Screen. Data for the wt1 strain (AID 149);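 note: 0% = growth of vehicle-treated wt1 cultures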; conditions: S. cerevisiae wt1 strain (SPY 50644) growth inhibition, stronger effect = higher value
# Method in brief: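 wt1 strain grown with compound or vehicle; inhibition taken from the growth difference.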
# [3] = NCI Yeast Anticancer Drug Screen. Data for the rad50EPP+ strain (AID 151);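 note: 0% = growth of vehicle-treated control cultures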; conditions: S. cerevisiae rad50 mutant strain, stronger effect = higher value
# Method in brief: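 One strain with a rad50 alteration (rad50EPP+) was compound-treated, its growth then compared to that of vehicle controls.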
# [4] = NCI Yeast Anticancer Drug Screen. Data for the rad50 strain (AID 155);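 note: 0% = growth of vehicle-only cultures of the same strain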; conditions: S. cerevisiae rad50 strain growth inhibition, stronger effect = higher value
# Method in brief: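 DNA repair mutant yeast, compound exposure, growth read-out; inhibition is taken relative to vehicle.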
# [5] = NCI Yeast Anticancer Drug Screen. Data for the mec2-1 strain (AID 157); conditions: S. cerevisiae mec2-1 strain, stronger effect = higher value
# Method in brief: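 Test agents were screened against the mec2-1 yeast strain, with defined DNA repair or cell cycle alteration. Growth was scored as inhibition against vehicle-only controls.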
# [6] = NCI Yeast Anticancer Drug Screen. Data for the rad14 strain (AID 159);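 note: 0% = growth of vehicle-treated control cultures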; conditions: S. cerevisiae rad14 strain growth inhibition, stronger effect = higher value
# Method in brief: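 DNA repair-defective yeast, compound-exposed; % growth inhibition derived by comparison with vehicle-treated controls.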
# [7] = NCI Yeast Anticancer Drug Screen. Data for the sgs1 mgt1 strain (AID 161);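 note: 0% = growth of cultures given vehicle only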; conditions: S. cerevisiae sgs1 mgt1 strain, stronger effect = higher value
# Method in brief: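 Genetically altered yeast, compound exposure, growth inhibition relative to vehicle.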
# [8] = NCI Yeast Anticancer Drug Screen. Data for the CLN2oe strain (AID 163);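 note: 0% = growth of vehicle-only control cultures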; conditions: S. cerevisiae CLN2oe strain, stronger effect = higher value
# Method in brief: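 Here, growth inhibition in a cell-cycle-altered yeast strain after compound exposure was quantified against vehicle control growth.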
# [9] = NCI Yeast Anticancer Drug Screen. Data for the cln2 rad14 strain (AID 165);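 note: 0% = growth equal to vehicle treated cultures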; conditions: S. cerevisiae cln2 rad14 strain, stronger effect = higher value
# Method in brief: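 Growth of compound-exposed yeast (cln2 rad14 genotype) measured and expressed as inhibition relative to vehicle.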
# [10] = NCI Yeast Anticancer Drug Screen. Data for the bub3 strain (AID 167); conditions: S. cerevisiae bub3 mutant strain, stronger effect = higher value
# Method in brief: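 In this screen, a yeast mutant lacking normal mitotic checkpoint function is challenged with compound. Relative growth versus vehicle gives the inhibition value.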
# [11] = NCI Yeast Anticancer Drug Screen. Data for the wt2 strain (AID 169);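 note: 0% = growth of vehicle-treated yeast cultures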; conditions: S. cerevisiae wt2 strain growth inhibition, stronger effect = higher value
# Method in brief: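 Genetically defined yeast strains from a DNA-repair/cell-cycle panel were used. Compound-exposed yeast growth was measured, and the inhibition was calculated relative to vehicle treatment.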
# [12] = NCI Yeast Anticancer Drug Screen. Data for the mlh1 strain (AID 171);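 note: 0% = growth of vehicle-treated control cultures of the same strain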; conditions: S. cerevisiae mlh1 strain growth inhibition, stronger effect = higher value
# Method in brief: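 Here the genetically defined yeast mutant is grown with each compound, and the extent to which its growth falls below that of vehicle-exposed cells is reported.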
# [13] = NCI Yeast Anticancer Drug Screen. Data for the sgs1 strain (AID 173);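 note: 0% = growth of vehicle-only control cultures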; conditions: S. cerevisiae sgs1 mutant, stronger effect = higher value
# Method in brief: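 Relative growth inhibition, referenced to vehicle, was determined in a yeast strain with a defined alteration affecting DNA damage repair or cell cycle control after compound exposure.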
# [14] = NCI Yeast Anticancer Drug Screen. Data for the mlh1 rad18 strain (AID 175); conditions: S. cerevisiae mlh1 rad18 strain growth inhibition, stronger effect = higher value
# Method in brief: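 In this whole-cell yeast screen, a strain with altered DNA damage repair is challenged with compound, and its growth is measured against matched vehicle-treated controls.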
# [15] = NCI Yeast Anticancer Drug Screen. Data for the rad18 strain (AID 177); conditions: S. cerevisiae rad18 mutant growth inhibition, stronger effect = higher value
# Method in brief: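 Screen uses a yeast strain with a defined lesion in DNA damage repair; compound effect is read as loss of growth compared to untreated vehicle cultures.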
# [16] = at 5.0 µM (retest, dose inferred, filed as 0.5)
# [17] = at 50.0 µM (retest, dose inferred, filed as 5.0)
smiles,measurement,setting,value
OC(CN1CCCCC1)c1cc(Cl)c(Cl)c(Cl)c1 (stereo not drawn),growth inhibition,[1]; at 1.2 µM,3%
same,growth inhibition,[1]; at 3.7 µM,11%
same,growth inhibition,[1]; at 11.0 µM,17%
same,growth inhibition,[1]; at 33.0 µM,28%
same,growth inhibition,[1]; at 100.0 µM,40%
same,growth inhibition,[2]; at 1.2 µM,4%
same,growth inhibition,[2]; at 3.7 µM,9%
same,growth inhibition,[2]; at 11.0 µM,6%
same,growth inhibition,[2]; at 33.0 µM,6%
same,growth inhibition,[2]; at 100.0 µM,14%
same,growth inhibition,[3]; at 1.2 µM,3%
same,growth inhibition,[3]; at 3.7 µM,8%
same,growth inhibition,[3]; at 11.0 µM,10%
same,growth inhibition,[3]; at 33.0 µM,7%
same,growth inhibition,[3]; at 100.0 µM,1%
same,growth inhibition,[4]; at 1.2 µM,5%
same,growth inhibition,[4]; at 3.7 µM,13%
same,growth inhibition,[4]; [16],2%
same,growth inhibition,[4]; at 11.0 µM,11%
same,growth inhibition,[4]; at 33.0 µM,20%
same,growth inhibition,[4]; [17],41%
same,growth inhibition,[4]; at 50.0 µM,38.4%
same,growth inhibition,[4]; at 100.0 µM,36%
same,growth inhibition,[5]; at 1.2 µM,5%
same,growth inhibition,[5]; at 3.7 µM,11%
same,growth inhibition,[5]; [16],2%
same,growth inhibition,[5]; at 11.0 µM,15%
same,growth inhibition,[5]; at 33.0 µM,24%
same,growth inhibition,[5]; [17],49%
same,growth inhibition,[5]; at 50.0 µM,32.2%
same,growth inhibition,[5]; at 100.0 µM,38%
same,growth inhibition,[6]; at 1.2 µM,9%
same,growth inhibition,[6]; at 3.7 µM,25%
same,growth inhibition,[6]; at 11.0 µM,33%
same,growth inhibition,[6]; at 33.0 µM,28%
same,growth inhibition,[6]; at 100.0 µM,39%
same,growth inhibition,[7]; [16],12%
same,growth inhibition,[7]; [17],49%
same,growth inhibition,[7]; at 50.0 µM,57.1%
same,growth inhibition,[8]; at 1.2 µM,7%
same,growth inhibition,[8]; at 3.7 µM,8%
same,growth inhibition,[8]; at 11.0 µM,32%
same,growth inhibition,[8]; at 33.0 µM,47%
same,growth inhibition,[8]; at 100.0 µM,57%
same,growth inhibition,[9]; [16],8%
same,growth inhibition,[9]; [17],35%
same,growth inhibition,[9]; at 50.0 µM,51.6%
same,growth inhibition,[10]; at 1.2 µM,3%
same,growth inhibition,[10]; at 3.7 µM,9%
same,growth inhibition,[10]; [16],4%
same,growth inhibition,[10]; at 11.0 µM,25%
same,growth inhibition,[10]; at 33.0 µM,38%
same,growth inhibition,[10]; [17],38%
same,growth inhibition,[10]; at 50.0 µM,70.8% (active)
same,growth inhibition,[10]; at 100.0 µM,53%
same,growth inhibition,[11]; at 1.2 µM,3%
same,growth inhibition,[11]; at 3.7 µM,8%
same,growth inhibition,[11]; at 11.0 µM,10%
same,growth inhibition,[11]; at 33.0 µM,12%
same,growth inhibition,[11]; at 100.0 µM,15%
same,growth inhibition,[12]; at 1.2 µM,5%
same,growth inhibition,[12]; at 3.7 µM,7%
same,growth inhibition,[12]; at 11.0 µM,17%
same,growth inhibition,[12]; at 33.0 µM,18%
same,growth inhibition,[12]; at 100.0 µM,21%
same,growth inhibition,[13]; at 1.2 µM,6%
same,growth inhibition,[13]; at 3.7 µM,14%
same,growth inhibition,[13]; at 11.0 µM,20%
same,growth inhibition,[13]; at 33.0 µM,27%
same,growth inhibition,[13]; at 100.0 µM,37%
same,growth inhibition,[14]; [16],14%
same,growth inhibition,[14]; [17],43%
same,growth inhibition,[14]; at 50.0 µM,50.4%
same,growth inhibition,[15]; at 1.2 µM,5%
same,growth inhibition,[15]; at 3.7 µM,13%
same,growth inhibition,[15]; at 11.0 µM,8%
same,growth inhibition,[15]; at 33.0 µM,14%
same,growth inhibition,[15]; at 100.0 µM,22%
